According to PubChem BioAssay (NCI):
The panel holds about 83,000 compounds, 20% with a hit somewhere; the sample as a whole holds those more often.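 Values shown are percent growth following 48 h exposure of cells in 96-well plates to a single concentration of compound; below 10 was considered active.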 Active and inactive are the calls of the source.

Key:
Experiment in all cases: NCI-60 one-dose screen, 48 h (100 = growth as untreated, 0 = no growth, -100 = all killed)
Settings in all cases: 10 µM
HCT-15 colon = system: HCT-15 colon
HT29 colon = system: HT29 colon
SNB-75 CNS = system: SNB-75 CNS
SNB-19 CNS = system: SNB-19 CNS
U251 CNS = system: U251 CNS
PC-3 prostate = system: PC-3 prostate
SK-MEL-5 melanoma = system: SK-MEL-5 melanoma
UACC-62 melanoma = system: UACC-62 melanoma
LOX IMVI melanoma = system: LOX IMVI melanoma
SK-MEL-28 melanoma = system: SK-MEL-28 melanoma

Measured: growth

CNC(=O)c1cc(Oc2ccc(NC(=O)Nc3ccc(Cl)c(OC(C)C)c3)c(F)c2)ccn1
inactive: HCT-15 colon 41.4% | HT29 colon 41.6% | SNB-75 CNS 75.3% | SNB-19 CNS 66.3% | U251 CNS 58.8% | PC-3 prostate 32.4% | UACC-62 melanoma 34.2% | LOX IMVI melanoma 45.2% | SK-MEL-28 melanoma 70.7%
active: SK-MEL-5 melanoma 4.12%

Cc1ccc(C)c(S(=O)(=O)NC2c3ccccc3Oc3ccccc32)c1
inactive: HCT-15 colon 94% | HT29 colon 88.8% | SNB-75 CNS 91% | SNB-19 CNS 102% | U251 CNS 92.1% | PC-3 prostate 89% | SK-MEL-5 melanoma 101% | UACC-62 melanoma 95.1% | LOX IMVI melanoma 94.1% | SK-MEL-28 melanoma 106%

C[C@H](NC(=O)[C@@H]1CSSC[C@@H](NC(=O)Cc2nc3ccccc3cc2O)C(=O)NCC(=O)N1C)c1ccccc1
inactive: HCT-15 colon 102% | HT29 colon 100% | SNB-75 CNS 150% | SNB-19 CNS 95.2% | U251 CNS 95.7% | PC-3 prostate 81.2% | SK-MEL-5 melanoma 82.5% | UACC-62 melanoma 77.9% | LOX IMVI melanoma 31.3% | SK-MEL-28 melanoma 67.4%

O=C(O)CNS(=O)(=O)c1ccc(OCCOc2ccc(S(=O)(=O)NCC(=O)O)cc2)cc1
inactive: HCT-15 colon 96% | HT29 colon 98% | SNB-75 CNS 97.2% | SNB-19 CNS 106% | U251 CNS 99.9% | PC-3 prostate 96.5% | SK-MEL-5 melanoma 97.4% | UACC-62 melanoma 102% | LOX IMVI melanoma 96.8% | SK-MEL-28 melanoma 106%

O=C(CSc1nnc(-c2ccc(Cl)cc2)o1)c1ccccc1
inactive: HCT-15 colon 99% | HT29 colon 96.1% | SNB-75 CNS 98.3% | SNB-19 CNS 101% | U251 CNS 96% | PC-3 prostate 86.9% | SK-MEL-5 melanoma 91.7% | UACC-62 melanoma 92.4% | LOX IMVI melanoma 94.3% | SK-MEL-28 melanoma 102%

O=C(O)c1ccccc1C(=O)c1cccc2c(F)cccc12
inactive: HCT-15 colon 104% | HT29 colon 115% | SNB-75 CNS 86.2% | SNB-19 CNS 98.3% | U251 CNS 98.7% | PC-3 prostate 92.5% | SK-MEL-5 melanoma 108% | UACC-62 melanoma 97.7% | LOX IMVI melanoma 92.8% | SK-MEL-28 melanoma 111%

O=C(NNC(=O)c1ccncc1)Nc1ccc([N+](=O)[O-])cc1
inactive: HCT-15 colon 101% | HT29 colon 99.5% | SNB-75 CNS 111% | SNB-19 CNS 107% | U251 CNS 113% | PC-3 prostate 103% | SK-MEL-5 melanoma 112% | UACC-62 melanoma 113% | LOX IMVI melanoma 101% | SK-MEL-28 melanoma 127%

C=CCN1C(=O)/C(=C\c2ccc3c(c2)CCC3)SC1=S
inactive: HCT-15 colon 98.8% | HT29 colon 97.4% | SNB-75 CNS 99.9% | SNB-19 CNS 94.2% | U251 CNS 100% | PC-3 prostate 107% | SK-MEL-5 melanoma 99.6% | UACC-62 melanoma 99.2% | LOX IMVI melanoma 98.5% | SK-MEL-28 melanoma 113%

COc1cc(-c2nc3ccccc3[nH]2)ccc1OCc1nnc(-c2ccc(Br)cc2)o1
inactive: HCT-15 colon 45.3% | HT29 colon 70.7% | SNB-75 CNS 104% | SNB-19 CNS 104% | U251 CNS 83.9% | PC-3 prostate 96.2% | SK-MEL-5 melanoma 75% | UACC-62 melanoma 92.7% | LOX IMVI melanoma 92.6% | SK-MEL-28 melanoma 93.2%

CC(C)c1ncc(CO)n1Cc1c(Cl)cccc1Cl
inactive: HCT-15 colon 97.7% | HT29 colon 99.4% | SNB-75 CNS 91.6% | SNB-19 CNS 142% | U251 CNS 101% | PC-3 prostate 94.4% | SK-MEL-5 melanoma 100% | UACC-62 melanoma 108% | LOX IMVI melanoma 104% | SK-MEL-28 melanoma 120%

CCOC(=O)c1sc(Nc2ncccn2)nc1-c1ccccn1
inactive: HCT-15 colon 50.8% | HT29 colon 99.6% | SNB-75 CNS 108% | SNB-19 CNS 91.5% | U251 CNS 73.2% | PC-3 prostate 86.3% | SK-MEL-5 melanoma 83.2% | UACC-62 melanoma 97.6% | LOX IMVI melanoma 79.9% | SK-MEL-28 melanoma 94.7%

CCC(CCNc1cc(OC)cc2cccnc12)CN1C(=O)c2ccccc2C1=O (stereo not given)
inactive: HCT-15 colon 93.1% | HT29 colon 105% | SNB-75 CNS 84% | SNB-19 CNS 103% | U251 CNS 102% | PC-3 prostate 89.2% | SK-MEL-5 melanoma 105% | UACC-62 melanoma 97.5% | LOX IMVI melanoma 90.6% | SK-MEL-28 melanoma 117%

CC(C)C[C@H](NC(=O)CCn1ccc2ccccc2c1=O)B(O)O
inactive: HCT-15 colon 61.7% | HT29 colon 25.7% | SNB-75 CNS 77.8% | SNB-19 CNS 66.1% | U251 CNS 68.2% | PC-3 prostate 56% | SK-MEL-5 melanoma 29.1% | UACC-62 melanoma 33.3% | LOX IMVI melanoma 40.6% | SK-MEL-28 melanoma 36.9%

C[C@@H]1C(=O)N(C[C@H](Cc2ccccc2)NC(=O)OCc2ccccc2)[C@]1(Cc1ccccc1)C(=O)OCc1ccccc1
inactive: HCT-15 colon 39.3% | HT29 colon 43.7% | SNB-75 CNS 52.5% | SNB-19 CNS 56.7% | U251 CNS 35.2% | PC-3 prostate 10.4% | SK-MEL-5 melanoma 13.2% | UACC-62 melanoma 40.7% | LOX IMVI melanoma 36.5% | SK-MEL-28 melanoma 66.9%

C[N+]1=C(/C=C/c2ccc(I)cc2)C(C)(C)c2ccccc21
inactive: HCT-15 colon 86.6% | HT29 colon 97.2% | SNB-75 CNS 95.9% | SNB-19 CNS 96.7% | U251 CNS 40.6% | PC-3 prostate 87.3% | SK-MEL-5 melanoma 90.4% | UACC-62 melanoma 95.3% | LOX IMVI melanoma 38% | SK-MEL-28 melanoma 84.7%

O=C(NC1CCCC1)c1ccc(N2CCC(NCc3cccc(C(F)(F)F)c3)CC2)cc1
inactive: HCT-15 colon 77.8% | HT29 colon 36.7% | SNB-75 CNS 85.3% | SNB-19 CNS 105% | U251 CNS 82.9% | PC-3 prostate 83.3% | SK-MEL-5 melanoma 79.5% | UACC-62 melanoma 104% | LOX IMVI melanoma 89.7% | SK-MEL-28 melanoma 108%

C=CCNCCCN1C(=O)c2ccc3c4c(ccc(c24)C1=O)C(=O)N(CCCNCC=C)C3=O
active: HCT-15 colon -72.4% | HT29 colon -17.1% | SNB-75 CNS -98.2% | SNB-19 CNS -91.2% | U251 CNS -73.9% | PC-3 prostate -15.5% | SK-MEL-5 melanoma -99.3% | UACC-62 melanoma -80.4% | LOX IMVI melanoma -77.5% | SK-MEL-28 melanoma -76.3%

O=C(N/N=C/c1ccccc1O)c1ccccc1
active: LOX IMVI melanoma 5.3%
inactive: HCT-15 colon 23.9% | HT29 colon 45.5% | SNB-75 CNS 56.6% | SNB-19 CNS 56% | U251 CNS 27.6% | PC-3 prostate 37.8% | SK-MEL-5 melanoma 13.3% | UACC-62 melanoma 13.8% | SK-MEL-28 melanoma 73.5%

COc1cc(C2CC(=O)Nc3c2c(C)nn3-c2nc3ccccc3[nH]2)cc(OC)c1O (stereo not given)
inactive: HCT-15 colon 40.3% | HT29 colon 57.9% | SNB-19 CNS 44.1% | U251 CNS 53.3% | PC-3 prostate 68.1% | SK-MEL-5 melanoma 60.8% | UACC-62 melanoma 67.2% | LOX IMVI melanoma 55.1% | SK-MEL-28 melanoma 13.2%
active: SNB-75 CNS 6.05%

COc1c(-c2c3sc(=O)[nH]c3nc3c2c(=O)[nH]n3C(C)C)cc2c(c1OC)OCO2
inactive: HCT-15 colon 99.6% | HT29 colon 102% | SNB-75 CNS 92.7% | SNB-19 CNS 98.7% | U251 CNS 97.9% | PC-3 prostate 92.6% | SK-MEL-5 melanoma 102% | UACC-62 melanoma 99.4% | LOX IMVI melanoma 92.3% | SK-MEL-28 melanoma 112%

C=CCOc1ccc2c(c1)CC=C1[C@@H]2CC[C@]2(C)C(=O)/C(=N/O)C[C@@H]12
inactive: HCT-15 colon 15% | HT29 colon 26.8% | SNB-75 CNS 115% | SNB-19 CNS 104% | U251 CNS 89.5% | PC-3 prostate 87% | SK-MEL-5 melanoma 84.7% | UACC-62 melanoma 108% | LOX IMVI melanoma 66.9% | SK-MEL-28 melanoma 105%

CCOC(=O)[C@@H](Cc1ccccc1)NC(=O)c1[nH]c2ccc(Cl)cc2c(=O)c1C
inactive: HCT-15 colon 40.7% | HT29 colon 91.7% | SNB-75 CNS 95.9% | SNB-19 CNS 94.3% | U251 CNS 71.7% | PC-3 prostate 80.7% | SK-MEL-5 melanoma 81.6% | UACC-62 melanoma 86.6% | LOX IMVI melanoma 95.8% | SK-MEL-28 melanoma 104%

COc1cc(Cn2c(-c3ccccc3)c(Cl)c3c2-c2oncc2CC3)cc(OC)c1
inactive: HCT-15 colon 80.8% | HT29 colon 56.1% | SNB-75 CNS 94.8% | SNB-19 CNS 85.3% | U251 CNS 37.3% | PC-3 prostate 60.8% | SK-MEL-5 melanoma 109% | UACC-62 melanoma 55.4% | LOX IMVI melanoma 73.8% | SK-MEL-28 melanoma 92.3%

Cc1noc(C)c1-c1ccc2nc(NC(=O)[C@H]3CCN(C#N)C3)cn2c1
inactive: HCT-15 colon 84.4% | HT29 colon 78.1% | SNB-75 CNS 67.7% | SNB-19 CNS 108% | U251 CNS 93.7% | PC-3 prostate 91.7% | SK-MEL-5 melanoma 86.6% | UACC-62 melanoma 77.7% | LOX IMVI melanoma 77.7% | SK-MEL-28 melanoma 104%

CC(=O)/C(=C\c1ccc(Cl)cc1)c1ccccc1
active: HT29 colon 2.71% | SK-MEL-5 melanoma -35.6% | LOX IMVI melanoma 0.385%
inactive: HCT-15 colon 10.3% | SNB-75 CNS 37.4% | SNB-19 CNS 29.7% | U251 CNS 13.6% | PC-3 prostate 21.9% | UACC-62 melanoma 29.2% | SK-MEL-28 melanoma 65%

COc1cccc(-c2nnc(COc3ccc(-c4nc5ccc(C)cc5[nH]4)cc3OC)o2)c1
inactive: HCT-15 colon 18.5% | HT29 colon 21.4% | SNB-75 CNS 56.6% | SNB-19 CNS 69.6% | U251 CNS 23% | PC-3 prostate 57.7% | SK-MEL-5 melanoma 70.4% | UACC-62 melanoma 79.9% | LOX IMVI melanoma 78.4% | SK-MEL-28 melanoma 65.2%

C[C@@H]1N=C(c2ccc(Br)cc2)Nc2nc3ccccn3c2C1=O
inactive: HCT-15 colon 30.7% | HT29 colon 17.5% | SNB-75 CNS 50.2% | SNB-19 CNS 82.6% | U251 CNS 54% | PC-3 prostate 63.2% | SK-MEL-5 melanoma 31.9% | UACC-62 melanoma 49.2% | LOX IMVI melanoma 52.4% | SK-MEL-28 melanoma 66.2%
